Assay outcomes from PubChem.
Only some compounds are listed: those with a hit (about 5.7% of all), similar ones and a draw of the others.
BAZ2B inh = BAZ2B (human) inhibition; AID 504333; 4.4% of 360,000 active; Potency, µM (top dose mostly 114 µM), without a hit: at the highest dose activity change, negative = inhibition, usual class: inhibitors; AlphaScreen BAZ2B-H3K14Ac peptide displacement; note: potency is the fitted concentration of half-maximal effect; % is set by controls: 0 for no effect and ±100 for the full control effect; nearly all actives have a fitted effect of over 60% in size
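Compounds, titrated to a top concentration of 110 uM, were incubated 30 min at room temperature with preformed BAZ2B/acetyl-K14 H3 peptide complex (50 nM each). Proximity signal was measured by AlphaScreen after 20 min with beads.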
HP1b binding inh = blocks HP1-beta chromodomain binding to methylated histone tails | 0.56% of 390,000 active | Potency, µM (highest dose often 114 µM), for inactives: top-dose activity change, negative = inhibition, usual class: inhibitors | P83916 | AlphaScreen HP1-beta / biotin-H3K9me3 peptide binding; note: potency is the fitted concentration of half-maximal effect; nearly all actives have a fitted effect of over 70% in size
Target sequence (P83916 whole entry, looked up): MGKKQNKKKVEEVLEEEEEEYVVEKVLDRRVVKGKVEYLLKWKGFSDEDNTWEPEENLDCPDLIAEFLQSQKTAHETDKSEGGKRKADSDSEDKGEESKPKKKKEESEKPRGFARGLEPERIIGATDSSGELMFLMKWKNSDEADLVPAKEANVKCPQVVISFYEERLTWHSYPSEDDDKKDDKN
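HP1-beta protein (50 nM final) preincubated 30 min at room temperature with biotinylated H3(1-18)K9me3 peptide (50 nM) in PBS pH 7.4, 0.01% Tween-20, then compound added for 30 min. AlphaScreen streptavidin donor/nickel chelate acceptor beads (10 ug/mL final), 30 min dark, luminescence read.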
JMJD2E inh-1 = inhibitors of human JMJD2E histone demethylase. AID 2147. JMJD2E catalytic domain, FDH-coupled NADH fluorescence. 1.6% of 230,000 active. Potency, µM (highest dose often 57.1 µM), for the others: at the highest dose activity change, negative = inhibition, most hits filed as inhibitors; active = well fitted inhibition curve with a large enough effect, not every such curve was filed as active; inconclusive = small, poorly fitted or top-dose-only effect, or another doubt; inactive = no such curve, though single readings can be large or run the other way;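 note: potency is the fitted concentration of half-maximal effect; 0% = wells with enzyme and -100% = buffer wells without enzyme; nearly all actives have a fitted effect of over 50% in size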
L3MBTL1 block = blocks human L3MBTL1; Q9Y468; Potency, µM (top dose mostly 57.1 µM), for the others: at the top dose activity, negative = inhibition, hits mostly inhibitors; 0.66% of 230,000 active; AID 485360; AlphaScreen L3MBTL1–H3K9me1 peptide binding; note: potency is the fitted concentration of half-maximal effect; % is set by controls: 0 for no effect and ±100 for the full control effect; nearly all actives have a fitted effect of over 60% in size
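AlphaScreen proximity signal between nickel-chelate acceptor and streptavidin donor beads (final 10 ug/mL) reports binding of 50 nM L3MBTL1 to 75 nM biotin-H3 K9me1 peptide; complex incubated with compounds 30 min at room temperature; cefsulodin titration as control.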
PI5P4K alpha inh = blocks human PI5P4K alpha kinase activity | PI5P4Kalpha enzyme, ADP-Glo luminescence, 60 min; hits give low values | max response, % | 1.2% of 330,000 active | AID 652105; active = max response of -50% or lower; inconclusive = between -30% and -50%; inactive = -30% or higher; note: value at the top dose of about 77 µM; % is set by controls: 0 for no effect and ±100 for the full control effect
Target sequence (P48426 whole entry, looked up): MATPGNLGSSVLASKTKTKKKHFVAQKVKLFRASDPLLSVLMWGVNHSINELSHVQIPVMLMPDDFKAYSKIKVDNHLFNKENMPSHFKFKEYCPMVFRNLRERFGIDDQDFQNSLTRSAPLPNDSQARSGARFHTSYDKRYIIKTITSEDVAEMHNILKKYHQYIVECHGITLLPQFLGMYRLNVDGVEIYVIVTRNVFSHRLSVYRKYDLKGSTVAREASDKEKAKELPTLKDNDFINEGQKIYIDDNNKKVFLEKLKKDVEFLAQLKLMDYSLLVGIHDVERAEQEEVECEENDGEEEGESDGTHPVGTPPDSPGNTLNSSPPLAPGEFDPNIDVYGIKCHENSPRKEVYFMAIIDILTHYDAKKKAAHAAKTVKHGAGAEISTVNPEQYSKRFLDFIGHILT
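Human PI5P4Kalpha with substrate in 0.038 M HEPES pH 7.4, 0.28 mM EGTA, 0.1% CHAPS, 5% DMSO; reaction started with 5 microM ATP (final), 60 min at room temperature. ADP formed read by ADP-Glo luminescence.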
JMJD2A Tudor inh = inhibitors of human JMJD2A Tudor domain; O75164; AlphaScreen JMJD2A-Tudor / H3K4me3 peptide binding; Potency, µM (doses to about 114 µM), for the others: at the top dose activity change, negative = inhibition, hits mostly inhibitors; 4.4% of 390,000 active; note: potency is the fitted concentration of half-maximal effect; % is set by controls: 0 for no effect and ±100 for the full control effect; nearly all actives have a fitted effect of over 50% in size
JMJD2E inh-2 = confirmation of inhibitors of human JMJD2E demethylase. shares compounds with JMJD2A Tudor inh. Recombinant JMJD2E, FDH-coupled NADH fluorescence (FDH is formaldehyde dehydrogenase). Potency, µM (top dose mostly 56.8 µM), for the others: top-dose activity change, negative = inhibition, usual class: inhibitors. 93% of 140 active. AID 2677
FDH counter = FDH (Pseudomonas putida) inhibition counter-screen | Potency, µM (top dose mostly 56.7 µM), without a hit: top-dose activity, negative = inhibition, actives largely listed as inhibitors | FDH enzyme assay, NADH fluorescence kinetic | AID 2680 | shares compounds with JMJD2A Tudor inh | 10% of 140 active
G9a inh = confirmation of human histone methyltransferase G9a inhibitors; shares compounds with JMJD2A Tudor inh; G9a H3K9 monomethylation, AlphaScreen, 2 h; Potency, µM, actives largely listed as inhibitors; 89% of 370 active; AID 588344; note: potency is the fitted concentration of half-maximal effect; nearly all actives have a fitted effect of over 65% in size
RGS4 inh = inhibits human RGS4, hit validation; shares compounds with JMJD2A Tudor inh; RGS4 GAP activity, Transcreener GDP fluorescence polarization; Potency, µM, hits mostly inhibitors; 80% of 25 active; AID 602388
Active calls of the source: *; ? = inconclusive; · = not tested or not shown; [ ] = another dose, or the depositor's remark. Unless noted, calls come from the whole dose curve; as a rule, active = well fitted curve in the direction sought with a large enough effect; inconclusive = small, poorly fitted or top-dose-only effect, or another doubt; inactive = no such curve, though single readings can be large; an effect the other way counts as inactive or inconclusive.

SMILES	BAZ2B inh	HP1b binding inh	JMJD2E inh-1	L3MBTL1 block	PI5P4K alpha inh	JMJD2A Tudor inh	G9a inh	others
CN1C(=O)/C(=C/c2ccc(OCc3ccccc3F)cc2)N(C)C1=S	3%	15%	·	1%[2.29 µM]	-4	2%	·
COCCn1nnnc1C(c1ccc(O)c(OC)c1)N1CCc2ccccc2C1 (centres undefined)	?	?	-29%	·	-11	?	0.71*
CCOC(=O)C1CCN(Cc2ccc(O)c3ncccc23)CC1	4µM*	-12%	8.9µM*	28µM*	·	10µM*	·	JMJD2E inh-2=13µM*;FDH counter=?
CC(C)(C)c1ccc(OCCC(=O)OCC(=O)NC2CC2)cc1	-2%	28%	·	3%	2	9%	·
CCOC(=O)N1CCc2c(sc(NCc3cccc(F)c3)c2C(=O)Nc2ccc(OCC)cc2)C1	?	-13%	·	·	·	?	3.6*
Cc1cc(C(=O)NCCCN2CCN(C3CCCCC3)CC2)n(-c2ccccc2)n1	-3%	19%	-3%	-6%	-8	-22%	·
Cc1ccc(N2C(=O)CC(Sc3ncn[nH]3)C2=O)cc1C (centres undefined)	?	-62%	1.3µM*	-3%	0	10µM*	·	JMJD2E inh-2=7.1µM*;FDH counter=0.22µM*
CN(C)c1cccc(C(=O)Nc2cccc(F)c2)c1	?	14%	-1%	-3%	-3	-35%	7.1*
Cc1ccc(C(=O)c2oc3ccccc3c2NC(=O)c2cc(-c3ccccc3)on2)cc1F	1%	43%	·	·	·	1%	·
O=C(Cn1ccc([N+](=O)[O-])n1)NCc1cccnc1	-21%	17%	11%	0%	0	-12%	·
c1ccc(Cc2nn3c(Cn4nnc5ccccc54)nnc3s2)cc1	-1%	-41%	-4%	2%	·	-29%	·
O=C(c1cccn2c(=O)c3ccccc3nc12)N1CCN(c2ccccn2)CC1	1%	30%	-2%	9%	·	-4%	·
O=C(O)c1ccccc1Nc1cc(Cl)c2nonc2c1[N+](=O)[O-]	-33%	32%	·	·	-12	-21%	·
COc1cc(/C=C2\NC(=O)NC2=O)cc(Br)c1OC	-2%	2%	·	·	4	-7%	·
CCn1c(SCC(=O)N2CCCC2)nnc1-c1ccc(N)cc1	0%	-7%	-5%	-8%	4	12%[11.4 µM]	1.6*
COc1ccc(N2CCC(CNC(=O)Nc3cccc(OC)c3)C2)cc1 (centres undefined)	32µM*	16µM*	-10%	·	·	40µM*	1.6*
COc1cccc(/C=N/Nc2ccc(S(=O)(=O)O)cc2)c1O	?	27%	?	-20%	·	-15%	·
Cc1nc2c3ccccc3n(Cc3ccccc3F)c2s1	?	18%	8%	0%	1	9%	·
N#Cc1c(N)n(-c2cccc(Cl)c2)c2nc3ccccc3nc12	0%	20%	·	·	·	-2%	·
Cn1c(/C=N/NC(=O)c2ccccc2Br)nc2ccccc21	8%[57.1 µM]	35%	?	-1%	·	-17%	·
CN1CCN(C2=Nc3cc(F)ccc3Cc3ccccc32)CC1	-17%	·	11%	·	·	·	·
CCn1cnc2cc(NCc3ccc(C)cc3)ccc21	?	-10%	?	·	·	?	4.5*
CCOc1ccc(NC(=O)CN2CCN(CC(=O)c3ccc(OCC)cc3)CC2)cc1	8%	46%	-15%	1%[11.4 µM]	1	?	5.6*
COC(=O)c1ccccc1NC(=O)CSc1nc2sc3c(c2c(=O)[nH]1)CCCC3	?	?	·	·	·	56µM*	4.1*
CCCN1CCC(=O)N(C(CSc2ccc(OC)cc2)c2ccccc2)CC1 (centres undefined)	·	32%	·	·	·	-19%	·
SMILES	BAZ2B inh	HP1b binding inh	JMJD2E inh-1	L3MBTL1 block	PI5P4K alpha inh	JMJD2A Tudor inh	G9a inh	others
CCOc1ccc(NC(=O)c2c(NCc3cccnc3)sc3c2CCC(C)C3)cc1 (centres undefined)	?	-1%	·	·	·	16µM*	1.3*
COc1cccc(-c2cncnc2NCc2cccnc2)c1	·	·	·	·	·	·	·	RGS4 inh=30*
COc1ccc(-c2nc(-c3ccccn3)ncc2S(C)(=O)=O)cc1	?	34%	3%	0%	2	-16%	·
CC(C)COC(=O)N1CCCC1C(=O)Nc1nccs1 (centres undefined)	-35%	-2%	-11%	·	2	-14%	13*
Cc1ccccc1OCc1ccc(-c2nc(C#N)c(N3CCN(c4ccccc4)CC3)o2)o1	?	8%	·	·	·	-31%	?
O=C(N/N=C/c1ccccn1)c1ccccc1	-4%	14%	-4%	19%	1	?	·
CN(C)c1ccc(NC(=O)C2(c3cccs3)CCOCC2)cc1	40µM*	-15%	·	·	·	?	7.1*
CC(C)C(=O)Nc1ccc(N2CCCC2)cc1	-38%	3%	-28%	·	2	?	1*
COc1ccccc1NC(=O)c1c(NCc2ccc(C)o2)sc2c1CCCCC2	?	?	·	·	·	45µM*	3.6*
COC(=O)c1ccc(/C=N/N2CCN(Cc3ccccc3)CC2)cc1	-8%	12%	-1%	-6%	13	-20%	·
COc1ccc(OC)c(NC(=O)c2c(NCc3ccc(C)o3)sc3c2CCCCC3)c1	-37%	?	·	·	·	35µM*	5.1*
CCOc1ccc(CNc2ccc3c(c2)ncn3C)cc1	?	-18%	?	-25%	-4	?	1.8*
CCOC(=O)c1ccc(S(=O)(=O)N2CCN(Cc3cc4c(cc3O)OCO4)CC2)cc1	-34%	11%	·	-9%	4	-21%	0.89*
O=C(NCc1nc2cccnc2n1Cc1ccc(F)cc1)c1ccccc1C(F)(F)F	2%	35%[57 µM]	·	·	·	4%	·
CCOC(=O)c1ccc(NC(=O)Nc2cc3c(cc2N2CCCC2)n(C)c(=O)n3C)cc1	-34%	16%	·	·	·	?	·
O=C(CNC(=O)OCc1ccccc1)Nc1ccc(F)cc1	3%	16%	·	4%	0	?	?
